Measured values taken from PubChem BioAssay (Tox21).
The source made the active and inactive calls. Entries that show only a call come without a potency. Calls follow the shape of the dose curve; as a rule, active = well fitted curve in the direction sought with a large enough effect in the repeat runs; inconclusive = weak or mixed curves; inactive = flat fitted curve, though single readings scatter.

Test: qHTS assay to test for compound auto fluorescence at 460 nm (blue) in HepG2 cells (AID 720687)
Conditions: autofluorescence 405/460 nm, 1 h; series mostly up to 91.3 µM
Method in brief: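 Blue-channel autofluorescence (Ex/Em 405/460 nm, triamterene-equivalent) was measured after 1 hr compound exposure at 37 C, 5% CO2. Cells were HepG2, plated overnight at 37 C in MEM plus 10% FBS.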
Potency is read from the fitted curve at half-maximal effect; tags tell the direction and shape of the fitted curve or compound fluorescence and quenching.

Compound | fluorescence, % of fluorescent control | Potency
O=C(O)[C@H](O)[C@@H](O)[C@H](O[C@@H]1O[C@H](CO)[C@H](O)[C@H](O)[C@H]1O)[C@H](O)CO | 0.0744% [at 18.6 µM] (inactive) | 
Cc1c2ccccc2c(C)c2c1ccc1ccccc12 |  | inactive
NC[C@H]1O[C@H](O[C@H]2[C@H](O[C@@H]3O[C@H](CO)[C@@H](O)[C@H]3O)C(O)[C@H](N)C[C@@H]2N)[C@H](N)[C@@H](O)[C@@H]1O (stereo partly drawn) | -0.0247% [at 18.6 µM] (inactive) | 
O=C(O)Cc1ccccc1Nc1c(Cl)cccc1Cl |  | inactive
CC(C)CCCCCOC(=O)CCS |  | inactive
COc1cc(/C=C/c2ccccc2)oc(=O)c1 |  | inactive
CCO[Si](OCC)(OCC)OCC |  | inactive
CCCCC(CC)COC(=O)CCCCC(=O)OCc1ccccc1 (stereo not drawn) |  | inactive
NC(=S)NC(N)=S |  | inactive
CC(=O)c1ccc(C(C)=O)cc1 |  | inactive
Cc1ccc(C(=O)O)cc1 |  | inactive
CCC(CC)(CC(=O)Nc1cccc(/C=C/c2nc(C3CCC3)cs2)c1)C(=O)O |  | inactive
CCOC(=O)NNc1ccc(N(CC)CC(C)O)nn1 (stereo not drawn) |  | inactive
C=CC(=O)Nc1cc2c(Nc3ccc(F)c(Cl)c3)ncnc2cc1OCCCN1CCOCC1 |  | inactive
CCN(CC)c1ccc2c(-c3ccc(S(=O)(=O)O)cc3S(=O)(=O)[O-])c3ccc(=[N+](CC)CC)cc-3oc2c1 |  | inactive
Cc1cccc2cccnc12 |  | inactive
c1ccsc1 |  | inactive
O=S(=O)(O)c1ccc(Nc2nc(Nc3ccc(/C=C/c4ccc(Nc5nc(Nc6ccc(S(=O)(=O)O)cc6)nc(N(CCO)CCO)n5)cc4S(=O)(=O)O)c(S(=O)(=O)O)c3)nc(N(CCO)CCO)n2)cc1 |  | 35.5 µM [fluorescent] (active)
